In PubChem BioAssay (NCI):
Compounds without any hit were thinned out: in the full panel of roughly 79,000, 15% have a hit. Unmarked numbers belong to inactive results. The source made the active and inactive calls. Cut-off read from the data, not from the text of the source: active = growth inhibition above about 70%; inactive = the rest. Where a SMILES comes first, the peptide text is derived from it. The star is where a group is joined. Boc = CC(C)(C)OC(=O)*; NHNH2 = NN*

Tests used:
[1] = NCI Yeast Anticancer Drug Screen. Data for the rad50 strain (AID 155);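 note: 0% = growth of vehicle-only cultures of the same strain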; settings: S. cerevisiae rad50 strain growth inhibition; at 50.0 µM; stronger effect = higher value
In short: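 Inhibition values express reduced yeast growth in compound-treated cultures relative to vehicle-treated controls.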

[2] = NCI Yeast Anticancer Drug Screen. Data for the mec2-1 strain (AID 157); settings: S. cerevisiae mec2-1 strain, at 50.0 µM, stronger effect = higher value
In short: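 Each compound was tested on mec2-1 yeast, a strain altered in DNA damage repair or cell cycle control. Growth inhibition is reported relative to vehicle.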

[3] = NCI Yeast Anticancer Drug Screen. Data for the sgs1 mgt1 strain (AID 161);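 note: 0% = growth of cultures given vehicle only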; settings: S. cerevisiae sgs1 mgt1 strain, at 50.0 µM, stronger effect = higher value
In short: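 Mutant yeast exposed to compound; growth scored against vehicle-only wells.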

[4] = NCI Yeast Anticancer Drug Screen. Data for the cln2 rad14 strain (AID 165);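 note: 0% = growth equal to vehicle treated cultures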; settings: S. cerevisiae cln2 rad14 strain, at 50.0 µM, stronger effect = higher value
In short: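 Test compounds were added to cln2 rad14 yeast cultures; inhibition of growth was then determined by comparison with vehicle treatment.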

[5] = NCI Yeast Anticancer Drug Screen. Data for the bub3 strain (AID 167); settings: S. cerevisiae bub3 mutant strain, at 50.0 µM, stronger effect = higher value
In short: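 Steps: expose the mutant yeast strain to compound; grow alongside vehicle-treated cultures; measure growth; express inhibition against the vehicle cultures.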

[6] = NCI Yeast Anticancer Drug Screen. Data for the mlh1 rad18 strain (AID 175); settings: S. cerevisiae mlh1 rad18 strain growth inhibition; at 50.0 µM; stronger effect = higher value
In short: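 Inhibition values reflect reduced growth of mutant yeast versus vehicle-treated controls following compound exposure; the mutations affect DNA damage repair.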

Row | SMILES | growth inhibition [1] | growth inhibition [2] | growth inhibition [3] | growth inhibition [4] | growth inhibition [5] | growth inhibition [6]
1 | CC(=O)OCC(OC(C)=O)C(OC(C)=O)C(OC(C)=O)C(OC(C)=O)C(C=O)OC(C)=O (configuration not stated) | -31.6% | -1.7% | 11.7% | -37.2% | -1.25% | -7.95%
2 | Cc1ccccc1-c1ccccc1 | 14.8% | 1.3% | -17.7% | -45.8% | -5.8% | 17.6%
3 | O=C(O)/C=C\C(=O)Nc1ccc(C(=O)NCC(=O)O)cc1 | -22.9% | -4.8% | -0.85% | -20.8% | -11.8% | -7.05%
4 | CC(=O)OC1CCC2(C)C(CCC3(C)C2CCC2C4C5OC(=O)C4(CCC5(C)C)CCC23C)C1(C)C (configuration not stated) | -13% | -23.9% | -17.1% | -5.2% | -33% | 4.6%
5 | O=C(COc1ccc(Cl)c(Cl)c1)NCc1cccc(NC(=O)CBr)c1 | 99.2% (active) | 99.5% (active) | 45.2% | 99.5% (active) | 99.2% (active) | 99.2% (active)
6 | CCOc1c(N=Nc2ccccc2C)c(-c2ccccc2)nn1C(N)=S | 8.25% | 6.85% | 5.4% | 25.4% | -3.5% | 8.25%
7 | CC(=O)Cc1ccco1 | 14.5% | -3.35% | -8.8% | 22.5% | -2.2% | -10.7%
8 | CCCS(CCC)=NS(=O)(=O)c1ccc(C)cc1 | -6.75% | -0.7% | 0.6% | -0.8% | 11.6% | -9.65%
9 | c1cc2c3c(cccc3c1)C1C2C2c3cccc4cccc(c34)C12 (configuration not stated) | -11.6% | 18.2% | 7.35% | -2.7% | 3.9% | 0.05%
10 | CC/C=C/CC(=O)NCc1ccc(O)c(OC)c1 | 5.45% | -1.15% | -7.95% | 48.3% | -2.9% | -16.7%
11 | CCOc1ccccc1C(=O)OCCCc1ccccc1 | -1% | 9.15% | 7.1% | -2.25% | 25.2% | 15.4%
12 | CCCCCNC(=S)NNC(N)=O | 4.2% | -0.15% | -12.8% | -0.7% | 5.25% | -0.75%
13 | CCOC(=O)/C=C1\CCCC12OCCO2 | 29.2% | -3.65% | 3.1% | 19.2% | -5.75% | -6.1%
14 | O=C(NC1CCCCC1)/C(=C\c1ccc(/C=C(/NC(=O)c2ccccc2)C(=O)NC2CCCCC2)cc1)NC(=O)c1ccccc1 | -9.95% | -26.9% | 9.5% | -34.5% | -22.6% | -20.8%
15 | CC(NNC(=S)N1CCCCCC1)c1cccc[n+]1[O-] (configuration not stated) | 97.4% (active) | 8.3% | 96.5% (active) | 97.6% (active) | 14.3% | 33.6%
16 | O=C1CCC(=O)N1n1c(Cc2ccc(Cl)cc2)n[nH]c1=O | 17.4% | 8.5% | 19.1% | 4.85% | 12.8% | -44.6%
17 | COc1ccc(C2(C=O)CN(C)CN2)cc1 (configuration not stated) | -7.2% | -3.95% | -14.7% | -21.2% | -13.8% | -7.2%
18 | [Cl][Pt+2][Cl].[NH-]CC1([NH-])CCCCC1 | -10.2% | 14.1% | -19.6% | -2.8% | -5.6% | -31.9%
19 | Cc1cccc(C(=O)OCCCl)c1 | 15.6% | -7.5% | 8.3% | -29.1% | 5% | 5.2%
20 | Cc1ccc(NC(=O)C(=O)C(C#N)c2nc(-c3ccc(-c4ccccc4)cc3)cs2)c(C)c1 (configuration not stated) | 8% | -2.75% | 19.4% | 28.4% | 4.75% | -10.1%
21 | Cc1cccc(NC(=O)Nc2ccccc2)n1 | 4.65% | 0.9% | 9.55% | -71.5% | -18.9% | -10.1%

Row | SMILES | growth inhibition [1] | growth inhibition [2] | growth inhibition [3] | growth inhibition [4] | growth inhibition [5] | growth inhibition [6]
22 | COc1cc([C@@H]2c3cc4c(cc3[C@](C)(O)[C@H]3COC(=O)[C@H]23)OCO4)cc(OC)c1OC | 19.7% | 10.4% | 14.1% | 22.8% | 19.1% | 11%
23 | COc1ccc(C2CC(=O)N(c3ncccc3C)C(=O)C2)cc1 | -1% | 6.9% | -1.05% | -21.1% | -18.8% | 3.65%
24 | CCC(C)C(N)C(=O)N1CCCC1C(=O)O (stereo not drawn) (H-Ile-Pro-OH; configuration not given here) | -23.1% | -4.65% | -1.15% | -25.9% | -2.45% | -3.15%
25 | CC(=O)C1C(=O)C(=O)N(c2ccc(Br)cc2)C1=O (configuration not stated) | -33.5% | -12.6% | -14.3% | -9.8% | -24.4% | -38%
26 | COc1cc2ccc3c[n+]4ccccc4cc3c2cc1OC | 9.25% | 14.2% | 19.9% | 19.4% | 20.2% | 14%
27 | CCOC(=O)CCC(C(=O)c1cccnc1)c1ccccn1 (configuration not stated) | -4% | -3.6% | 6.7% | -52.9% | -4.6% | -7.05%
28 | COc1ccc([N+](=O)[O-])cc1N=NN(C)C | -1.9% | -11.7% | -10.8% | -6.3% | -5.8% | -8.45%
29 | CCC(C)C(NC(=O)C(Cc1c[nH]c2ccccc12)NC(=O)OC(C)(C)C)C(=O)NN (stereo not drawn) (Boc-Trp-Ile-NHNH2; configuration not given here) | 24.8% | 3.7% | 8.5% | 15.4% | -4.35% | 15.6%
30 | CC(C)C(=O)OC1c2cc(OCCN(C)C)ccc2CC1C (configuration not stated) | -11% | -6.75% | -8.3% | -27.9% | -5.95% | -33.9%
31 | O=C(O)CC12C3C4C5C3C1C5C42 (configuration not stated) | 24.1% | 17.1% | 15.2% | 8.5% | 47.9% | 26.6%
32 | O=[N+]([O-])CC1CCCCC1 | -2.7% | -19.9% | 6.85% | 14.3% | -1.3% | 19.1%
33 | NNC(=O)c1nnc(N)o1 | -11.6% | -12.1% | 7.25% | -9.45% | -11.7% | 6.45%
34 | O=C1NC(=S)SC1=C1CCCCC1 | 22.9% | 42.5% | 41.6% | 34.5% | 37.9% | 28.2%
35 | COc1c2occc2c(S(=O)(=O)O)c2ccc(=O)oc12 | -12.5% | 4.05% | 6.45% | 3.75% | -40.6% | 2.7%
36 | CCOC(=O)OC1CC2CC(OC(=O)OCC)c3cccc(Br)c3C2c2ccccc21 (configuration not stated) | 25.1% | 12.9% | 18.8% | 0.05% | -5.3% | 33.7%
37 | O=C(O)c1cc(-c2ccccc2)ccc1O | 27.8% | -70.3% | 12.6% | 25.2% | -2.6% | 46.6%
38 | c1ccc(-c2nnc(SCc3nc4ccccc4[nH]3)o2)cc1 | 5.65% | 9.75% | 29.8% | 36.3% | 20.4% | 52%
39 | COc1ccc(C(CCl)(CCl)c2ccc(OC)cc2)cc1 | 11.8% | -40% | 4.35% | 15.3% | 31.6% | -9.9%
40 | CC(=O)C(C)(C)OC(=O)COc1ccc(Cl)cc1 | -39% | -2.75% | -9.45% | 43.4% | 32.3% | -24.6%
41 | CN1C(=O)C(O)C[C@@H]1c1ccc(F)cc1 (some centres not stated) | -5% | 6.8% | 12.7% | 16.6% | -0.25% | -30.4%
42 | O=C(O)c1c(Br)c(Br)c(Br)c(Br)c1C(=O)Nc1ccc(Cl)c(Cl)c1 | -1.05% | 5.15% | -0.75% | -11.1% | 0% | -21%
